According to PubChem BioAssay AID2625 (National Center for Advancing Translational Sciences (NCATS), 2010):
Inconclusive results are not listed. Calls come from the whole dose curve; as a rule, active = well fitted curve in the direction sought with a large enough effect; inconclusive = small, poorly fitted or top-dose-only effect, or effect the other way, or another doubt; inactive = no such curve, though single readings can be large or run the other way.

molecular target: Pyruvate kinase PKLR (Homo sapiens) (UniProt P30613); test: Secondary LDH Assay for Activators of Human Liver Pyruvate Kinase: for Probe SAR; conditions: purified hPK-L, LDH-coupled NADH fluorescence kinetic; series mostly up to 58.2 µM; activity change, positive = activation: at the top concentration;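 note: 0% = uninhibited enzyme rate and 100% = full activation by fructose bisphosphate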
Summary of the method: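 Kinetic LDH-coupled read-out: NADH fluorescence loss followed every 30 s for 3–6 min gave initial rates. Reaction: 10 nM human liver PK, 0.1 mM PEP, 4 mM ADP, 0.2 mM NADH, 50 mM Tris-Cl pH 8.0; activation normalised to fructose-bis-phosphate.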

Sequence of Pyruvate kinase PKLR (Homo sapiens) (P30613 whole entry, looked up): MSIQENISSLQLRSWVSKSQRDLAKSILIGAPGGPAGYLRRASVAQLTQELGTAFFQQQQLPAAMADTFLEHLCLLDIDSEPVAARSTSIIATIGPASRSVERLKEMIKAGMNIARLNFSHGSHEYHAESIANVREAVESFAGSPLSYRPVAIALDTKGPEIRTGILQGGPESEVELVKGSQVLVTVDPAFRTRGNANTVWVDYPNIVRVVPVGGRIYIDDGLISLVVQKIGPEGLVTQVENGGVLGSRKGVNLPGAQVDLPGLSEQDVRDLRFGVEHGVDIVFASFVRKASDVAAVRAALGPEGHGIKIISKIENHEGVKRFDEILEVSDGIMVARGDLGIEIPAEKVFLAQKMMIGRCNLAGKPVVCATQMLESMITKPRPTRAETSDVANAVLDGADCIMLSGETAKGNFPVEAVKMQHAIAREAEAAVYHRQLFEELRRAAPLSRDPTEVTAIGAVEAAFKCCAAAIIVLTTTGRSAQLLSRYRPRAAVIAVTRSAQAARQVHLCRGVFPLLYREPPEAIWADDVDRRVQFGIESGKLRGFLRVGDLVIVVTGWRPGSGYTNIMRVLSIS

Activity change, positive = activation, inactive:
O=C1CCc2cc(Cl)c(S(=O)(=O)Nc3ccc(Cl)c(Cl)c3)cc2N1 19.4%
Cc1cccc(NS(=O)(=O)c2ccc3c(c2)CCC(=O)N3)c1 14.6%
Cn1c2cc(S(C)=O)sc2c2cnn(Cc3cccc(O)c3)c(=O)c21 (stereo unspecified) 13.1%
CC(C)Nc1cccc(S(=O)(=O)N2CCCN(S(=O)(=O)c3ccc4c(c3)OCCO4)CC2)c1 10.6%
COc1cccc(OC2=NS(=O)(=O)c3ccccc32)c1 9.2%
O=C1c2ccccc2C(=O)N1c1ccncc1 16%
